Source: PubChem (several laboratories)
NALP1 yeast inh = NALP1 inhibition; 280,000 tested, 0.61% active; inhibition, % at 10 µM; S. cerevisiae NALP1/ASC/caspase-1 growth, X-gal OD620, 72 h; AID 2071; in the data active = inhibition mostly above about 24%, no sharp cut-off; inactive = mostly below about 32%
tim10-1 inh = growth inhibitors of tim10-1 mutant yeast; S. cerevisiae tim10-1 ts strain growth, BacTiter-Glo, 24 h; 330,000 tested, 2.2% active; inhibition, % at 20 µM;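 active = inhibition of at least 40%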;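 also: mutant grown at 25 °C; 0% = DMSO wells with yeast and 100% = wells holding no yeast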
tim23-1 inh = inhibits growth of tim23-1 mutant yeast. 330,000 tested, 1.3% active. inhibition, % at 20 µM. AID 463212. S. cerevisiae tim23-1 growth, BacTiter-Glo luminescence, 24 h;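 active = growth inhibition of the mutant yeast at or above 50%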;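 also: temperature-sensitive mutant grown at 25 °C; plate controls were DMSO-treated mutant yeast for no effect and medium wells lacking yeast for full effect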
NALP3 yeast inh = inhibitors of NALP3 inflammasome in yeast | inhibition, % at 10 µM | 330,000 tested, 0.39% active | Yeast reconstituted NLRP3/ASC/caspase-1, beta-gal luminescence, 24 h;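 active = inhibition of 50% or more; inactive = inhibition below 50%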;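 also: plate controls were induced DMSO wells for no effect and uninduced yeast grown without galactose for full effect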
TIM10 inh = inhibits growth of TIM10 yeast strain; S. cerevisiae TIM10 strain growth, BacTiter-Glo luminescence, 24 h; inhibition, % at 10 µM; 330,000 tested, 1.4% active;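 active = inhibition of 40% or more at the single tested concentration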;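 also: wild-type TIM10 isogenic control strain grown at permissive 25 °C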
PfHsp90 set2 = growth inhibition of yeast expressing Plasmodium Hsp90; S. cerevisiae expressing PfHsp90, BacTiter-Glo ATP, 48 h; yeast lacking PDR1 and PDR3 efflux regulators; inhibition, % at 9.4 µM; 310,000 tested, 0.32% active; AID 504621;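 active = every replicate shows inhibition above about 80%, whatever the replicate mean, limit read from the data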;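 also: 0% = DMSO neutral controls and 100% = 20 µM radicicol positive controls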
tim23-1 conf = confirmation of tim23-1 mutant yeast growth inhibitors | shares compounds with tim23-1 inh | S. cerevisiae tim23-1 growth, BacTiter-Glo luminescence, 24 h | inhibition, % at 20 µM | 4,400 tested, 83% active | AID 463218;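 active = inhibition above about 39% in either of two replicate wells at 20 µM, limit read from the data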;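 also: temperature-sensitive tim23-1 mutant grown at 25 °C; 0% = DMSO wells with yeast and 100% = medium wells without yeast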
* = called active by the depositor. Most compounds without a hit are left out; they make up all but 4.1% or so of the library.

`Cc1cc(S(N)(=O)=O)c(N)c(S(N)(=O)=O)c1` gave NALP1 yeast inh -1, tim10-1 inh 17, tim23-1 inh -10, NALP3 yeast inh 3, TIM10 inh 12 and PfHsp90 set2 -9.
Screening Cc1cnc(C(=O)OCc2nc3ccccc3o2)cn1 returned tim10-1 inh 4, tim23-1 inh 8, NALP3 yeast inh 5, TIM10 inh 2 and PfHsp90 set2 -4.
Screening CCOC(=O)CS(=O)(=O)c1nc(-c2ccc(F)cc2)cc(C(F)(F)F)n1 returned NALP1 yeast inh 15, tim10-1 inh 27, tim23-1 inh 69*, NALP3 yeast inh 13, TIM10 inh 30, PfHsp90 set2 -41 and tim23-1 conf -81.
`COc1ccccc1NC(=S)NCCc1ccc(Cl)cc1` gave NALP1 yeast inh -5, tim10-1 inh 40, tim23-1 inh 3, NALP3 yeast inh -19, TIM10 inh 39 and PfHsp90 set2 -8.
For c1ccc(-c2csc(Nc3ccccn3)n2)cc1 the results were NALP1 yeast inh 18, tim10-1 inh 10, tim23-1 inh 50*, NALP3 yeast inh 29, TIM10 inh 1, PfHsp90 set2 -19 and tim23-1 conf 29.
`O=S1(=O)CCC(N=Cc2cc(Br)ccc2O)C1` (stereo not given) gave NALP1 yeast inh 3, tim10-1 inh 31, tim23-1 inh 56*, NALP3 yeast inh 17, TIM10 inh 30, PfHsp90 set2 2 and tim23-1 conf 43*.
Screening Nc1c(N(Cc2ccco2)C(=O)c2ccc(Br)cc2)c(=O)[nH]c(=O)n1Cc1ccccc1 returned tim10-1 inh 6, tim23-1 inh 59*, NALP3 yeast inh 4, TIM10 inh 17, PfHsp90 set2 16 and tim23-1 conf 72*.
For O=C(N/N=C\c1ccc([N+](=O)[O-])s1)C1COc2ccccc2O1 (stereo not given) the results were NALP1 yeast inh 0, tim10-1 inh -12, tim23-1 inh -11, NALP3 yeast inh 39, TIM10 inh -52 and PfHsp90 set2 -9.
Screening CCN1CCN(c2nnc(-c3ccccc3)c3ccccc23)CC1 returned NALP1 yeast inh 2, tim10-1 inh -5, tim23-1 inh -3, NALP3 yeast inh 5, TIM10 inh 11 and PfHsp90 set2 -15.
Screening Cc1ccc(SCC(=O)Nc2cc([N+](=O)[O-])ccc2O)cc1 returned NALP1 yeast inh -4, tim10-1 inh 4, tim23-1 inh 2, NALP3 yeast inh 16, TIM10 inh 14 and PfHsp90 set2 4.
For CCC(C)(C)c1ccc(OCCCC[n+]2cccc(C)c2C)c(C(C)(C)CC)c1 the results were NALP1 yeast inh 29, tim10-1 inh -8, tim23-1 inh 59*, NALP3 yeast inh 37, TIM10 inh 34, PfHsp90 set2 110* and tim23-1 conf 36*.
For COCCNC(=O)c1cc2c(=O)[nH]c3ccccc3c2s1 the results were NALP1 yeast inh -4, tim10-1 inh 15, tim23-1 inh -3, NALP3 yeast inh -3, TIM10 inh -7 and PfHsp90 set2 -12.
Screening Cc1ccc(-c2nnc(Oc3cccc(C)c3)c3ccccc23)cc1 returned NALP1 yeast inh 9, tim10-1 inh 34, tim23-1 inh 23, NALP3 yeast inh 10, TIM10 inh 19 and PfHsp90 set2 34.
`COc1ccc(OC)c(CCNC(=O)Cn2cccc2C(=O)c2ccccc2C)c1` gave NALP1 yeast inh 8, tim10-1 inh -15, tim23-1 inh 96*, NALP3 yeast inh -6, TIM10 inh -8, PfHsp90 set2 -2 and tim23-1 conf 29.
For COc1ccc(CNC(=O)C[C@H]2C(=O)N(CCc3ccccc3)C[C@@H]2Cc2ccccc2)cc1 the results were NALP1 yeast inh 1, tim10-1 inh 7, tim23-1 inh 27, NALP3 yeast inh 15, TIM10 inh 18 and PfHsp90 set2 13.
For O=C(COC(=O)c1ccccc1)NCc1ccco1 the results were NALP1 yeast inh -6, tim10-1 inh -12, tim23-1 inh -8, NALP3 yeast inh 8, TIM10 inh -15 and PfHsp90 set2 -5.
`Cc1nc2ccc(NC(=O)Cc3ccsc3)cc2s1` gave NALP1 yeast inh -2, tim10-1 inh 1, tim23-1 inh 1, NALP3 yeast inh 19, TIM10 inh -15 and PfHsp90 set2 42.
Screening O=C(Nc1cccc(OC(=O)c2ccc(Br)o2)c1)c1ccccc1 returned NALP1 yeast inh 8, tim10-1 inh 24, tim23-1 inh 64*, NALP3 yeast inh 22, TIM10 inh 36, PfHsp90 set2 -12 and tim23-1 conf 57*.
Screening Cc1cccc(N2C(=O)c3ccc(Br)cc3C2=O)n1 returned NALP1 yeast inh 5, tim10-1 inh 5, tim23-1 inh 56*, NALP3 yeast inh 29, TIM10 inh 12, PfHsp90 set2 -14 and tim23-1 conf 45*.
Oc1ccc(/C=N/N(c2ccccc2)c2ccccc2)cc1O was read as NALP1 yeast inh -2, tim10-1 inh 31, tim23-1 inh 68*, NALP3 yeast inh 7, TIM10 inh 21, PfHsp90 set2 1 and tim23-1 conf 45*.
For COc1ccccc1CNC(=O)COc1cccnc1[N+](=O)[O-] the results were NALP1 yeast inh 6, tim10-1 inh -7, tim23-1 inh 0, NALP3 yeast inh 22, TIM10 inh 14 and PfHsp90 set2 -59.
C=CCN1c2ccc(Br)cc2C(=O)CS1(=O)=O was read as tim10-1 inh 34, tim23-1 inh 58*, NALP3 yeast inh 13, TIM10 inh 35 and tim23-1 conf 54*.
`COc1ccc(C(C#N)=C2C=CC(=NO)C(C)=C2Cl)cc1` gave PfHsp90 set2 -27.
Cc1ccccc1OCc1nc2ccccc2c(=O)n1NC(=O)c1ccco1 was read as NALP1 yeast inh -10, tim10-1 inh 20, tim23-1 inh 53*, NALP3 yeast inh 9, TIM10 inh 10, PfHsp90 set2 -5 and tim23-1 conf 38.
For CCCC(=O)NC(c1ccccc1Cl)c1ccc2cccnc2c1O (stereo not given) the results were NALP1 yeast inh 4, tim10-1 inh 4, tim23-1 inh 50*, NALP3 yeast inh 13, TIM10 inh -22, PfHsp90 set2 113* and tim23-1 conf 53*.
Screening Cc1ccc([N+](=O)[O-])c(OCCN2C(=O)NC(C)(C)C2=O)c1 returned NALP1 yeast inh 9, tim10-1 inh -3, tim23-1 inh -7, NALP3 yeast inh 8, TIM10 inh 5 and PfHsp90 set2 4.
`Cc1ccccc1NC(=S)N(Cc1cccs1)C1CCCCC1` gave NALP1 yeast inh 22, tim10-1 inh 34, tim23-1 inh 51*, NALP3 yeast inh 8, TIM10 inh 28, PfHsp90 set2 -11 and tim23-1 conf 39*.
`CCN(CC)C(=O)c1cccc2c1C(=O)c1ccccc1-2` gave NALP1 yeast inh 3, tim10-1 inh 30, tim23-1 inh 17, NALP3 yeast inh 0, TIM10 inh 10 and PfHsp90 set2 24.
